In ChEMBL document CHEMBL3988442, “University of Dundee, Small-Polar-MMV Screening Library” (2021):

Biological target: AMP-activated protein kinase, AMPK (Homo sapiens) (UniProt P54646+O43741+P54619+Q9UGJ0+Q9Y478+Q13131+Q9UGI9)
Assay: AMP-dependent Kinase enzyme assay. An in vitro enzyme assay that detects ADP turnover that is directly proportional to AMPK activity. This uses naive AMPK that is activated during the assay with MK-8722
Assay type: functional
Set-up: scale not given: direction of the effect not stated beside the values
Conditions: 30 µM

Compound	Percent Effect
CC(=O)N[C@@H]1CN(C(=O)c2cccc(C(F)(F)F)c2)C[C@H]1O	5.07%
COc1cnc(N2CCN(C)CC2)nc1-c1ccnn1C	0.474%
CC(C)(CNC(=O)c1ccc(Cl)o1)NC(=O)OC(C)(C)C	-2.97%
Cc1ccsc1C(CNC(=O)c1cc(=O)[nH]c(=O)[nH]1)N(C)C (stereo not drawn)	3.78%
CN1CCCCC1(C)C(=O)N1CCC(c2ccccn2)CC1 (stereo not drawn)	-3.58%
COc1cc(C(=O)O)cc(I)c1OCC(=O)NCCc1ccccc1	11.9%
CCCC1(CO)CCCN(C(=O)CNC(C)=O)C1 (stereo not drawn)	-1.86%
COc1cccc(S(=O)(=O)N2CCN(C)[C@@H]3CS(=O)(=O)C[C@@H]32)c1	1.52%
O=c1[nH]nc(C2CC2)n1-c1cccc(Cl)c1	-10.6%
Cc1ccc(C2(O)CCN(C(=O)Cn3cc(C)c(=O)[nH]c3=O)CC2)nc1	7.31%
CCOc1ccc(CN2CCOCC2c2[nH]ncc2C)cc1CO (stereo not drawn)	22.7%
CN(Cc1ccc(F)cc1F)Cc1cc2c(cc1Br)OCCO2	-3.85%
O=C(O)c1cn(CC2CCCN(c3nc4ccccc4s3)C2)nn1 (stereo not drawn)	-1.06%
CNC(=O)c1cccnc1NCc1ccc(Cn2cccn2)cc1	-3.46%
O=C(CCc1ccsc1)NCC1CCN(C2CC2)C1 (stereo not drawn)	-5.43%
C/C(Cl)=C/CNC(=O)[C@H]1CC[C@]2(CC1)CN(C)C(=O)c1ccccc1O2	7.27%
c1ccc2c(NC3CCc4ncnn4C3)ncnc2c1 (stereo not drawn)	2.92%
Cc1csc(C(C)(C)NCCOc2ccc(CC#N)cc2)n1	-8.66%
